# Shiga inhibitor – blocks Shiga toxin action in Vero cells; Vero cells, Shiga toxin protein synthesis inhibition reporter; inhibition, % at 38.7 µM; 9.2% of 290,000 active; AID 2315; in the data active means inhibition mostly above about 28%, no sharp cut-off; inactive means mostly below about 43%
# FBPA Giardia inh – Giardia lamblia aldolase inhibition. A8B2U2. purified Giardia FBPA. Potency, µM (doses to about 59.6 µM), actives largely listed as inhibitors. 0.71% of 290,000 active; further: nearly all actives have a fitted effect of over 55% in size
# Target sequence (A8B2U2 whole entry, looked up): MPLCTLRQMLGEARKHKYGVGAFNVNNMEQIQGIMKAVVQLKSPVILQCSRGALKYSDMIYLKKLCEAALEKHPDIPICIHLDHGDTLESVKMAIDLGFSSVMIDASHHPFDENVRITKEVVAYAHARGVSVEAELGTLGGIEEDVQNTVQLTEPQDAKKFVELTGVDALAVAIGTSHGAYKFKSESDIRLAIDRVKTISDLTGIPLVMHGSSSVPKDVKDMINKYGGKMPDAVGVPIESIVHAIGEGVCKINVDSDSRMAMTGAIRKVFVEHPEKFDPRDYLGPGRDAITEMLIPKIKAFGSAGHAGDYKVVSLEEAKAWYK
#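 Giardia FBPA (40 nM reagent) was preincubated 10 min at RT with compound (up to 57.5 uM final), then substrate plus GAPDH/TPI/NAD/arsenate coupling system with diaphorase/resazurin was added; resorufin fluorescence (525/598 nm) was read after 20 min.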
# Pf growth 96h – inhibits malaria parasite growth, 96 h; P. falciparum luciferase reporter growth, 96 h; Potency, µM (series often up to 28.7 µM), usual class: inhibitors; 6.9% of 320,000 active; AID 504834
#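 Parasite growth measured via integrated firefly luciferase reporter in P. falciparum. Infected erythrocytes at 2% hematocrit, 0.05% parasitemia final were treated 96 hours at 37 C under 5% CO2, and luminescence was read.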
# Cycloheximide cs – counter-screen for Shiga toxin inhibitors: cycloheximide protein synthesis inhibition; cell reporter, cycloheximide protein synthesis inhibition counterscreen; 12% of 300,000 active; AID 2314; max response, %; in the data active means max response mostly above about 13%, no sharp cut-off; inactive means mostly below about 14%; further: read at 38.3 µM for the half of the compounds with a filed dose
# NS1 function inh – influenza NS1 inhibition; Potency, µM (highest dose often 46.1 µM); 0.4% of 270,000 active; calls by dose curve; further: actives are rising curves; nearly all actives have a fitted effect of over 50% in size
#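 S. cerevisiae expressing influenza A NS1, grown in glucose, washed, then diluted 1:100 into pH 6.0 -URA galactose medium with 23 nl compound. Growth recovery read as OD600; NS1-free strain serves as control.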
# Pf growth 48h – P. falciparum growth inhibition at 48 hours (one generation). P. falciparum luciferase growth in erythrocytes, 48 h. Potency, µM (highest dose often 28.7 µM), actives largely listed as inhibitors. 5.9% of 310,000 active. AID 504832
#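 Parasite viability was followed by luminescence of a genomically integrated firefly luciferase. Cultures held 0.1% parasitemia at 2% hematocrit (final), incubated under 5% CO2 at 37 C.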
# A number is an active result; - = inactive; ? = inconclusive; . = no result shown; + = active, no number; [ ] = another dose, or the depositor's remark. Rows were chosen to be rich in hits. Some 21% of all compounds tested hit in one or more screens of this group. Unless noted, the call rests on the fitted dose curve; in most records, active means well fitted curve in the direction sought with a large enough effect; inconclusive means small, poorly fitted or top-dose-only effect, or another doubt; inactive means no such curve, though single readings can be large; an effect the other way counts as inactive or inconclusive.
SMILES,Shiga inhibitor,FBPA Giardia inh,Pf growth 96h,Cycloheximide cs,NS1 function inh,Pf growth 48h
Cc1ccc(OCCNC(=O)c2ccc(C)cc2)cc1,79,-,?,46,-,-
COCCCNC(=O)C1CC(=O)N(C2CCCC2)C1 (stereo unspecified),-,-,10.4µM,-,-,-
Cc1nc(-c2ccccn2)nc(SCC(=O)c2ccccc2)c1Cl,-,-,5.2µM,-,-,15µM
CCn1cc(C(=O)Nc2ccc(C)c([N+](=O)[O-])c2)cn1,+,-,-,-,-,-
Cc1ccc(-c2nc3ncccc3o2)cc1NC(=O)C(C)(C)C,-,-,-,-,-,-
COc1ccc(CC(=S)NCCc2ccccc2)cc1,.,-,-,14,-,-
COc1ccc(NC(=O)CN(c2cc(C)cc(C)c2)S(=O)(=O)c2c(C)noc2C)cc1OC,-,-,12µM,-,-,?
COc1ccc(NC(=O)c2sc3cc(C(F)(F)F)cnc3c2-c2cccs2)cc1,-,-,11.7µM,-,-,.
CCCOC1CCCN(C(=O)c2cc(COc3c(F)cccc3F)on2)C1 (stereo unspecified),93,.,-,47,-,-
O=C(CCCn1c(SCC(=O)c2ccc(O)c(O)c2)nc2ccccc2c1=O)NCC1CCCO1 (stereo unspecified),-,?,?,-,-,9.3µM
Cc1ccc(OCC(O)Cn2c3ccccc3c3ccccc32)cc1 (stereo unspecified),-,-,?,-,-,9.3µM
COc1ccc(S(=O)(=O)Nc2cc3c4c(oc3c3ccccc23)CC(C)(C)CC4=O)cc1,-,?,?,-,-,?
COc1cc(OC)cc(C(=O)NC(=S)NCCc2ccccc2)c1,-,-,-,14,-,-
Cc1cccc(C(=O)Nc2sc3c(c2C(=O)O)CCCC3)c1,93,-,-,47,-,-
Nn1c(Nc2ccccc2)nc2sc3c(c2c1=O)CCCC3,-,-,-,20.7,-,-
Cc1cccc(NC(=O)NNC(=O)c2cc3occc3[nH]2)c1C,-,.,?,-,-,-
S=C(NCCCCc1ccccc1)NCc1ccccc1,-,-,?,-,-,-
O=C(CCC1CCCC1)Nc1ccc([N+](=O)[O-])cn1,54.4,-,-,34.7,-,-
Cc1c(N2C(=O)CS/C2=N\N=C\c2ccc(Cl)cc2)c(=O)n(-c2ccccc2)n1C,-,-,-,-,-,-
CN(C)C(=O)Nc1ccccc1CC[N+](=O)[O-],-,-,-,-,.,-
COc1cccc(Nc2nc(CC(C)=O)ns2)c1,60,-,?,19,-,-
COc1ccc(-c2csc(N(CC(C)C)C(=O)c3ccco3)n2)cc1,.,-,-,-,-,-
Cc1c(F)cccc1NS(=O)(=O)c1ccc2c(c1)c(C)cc(=O)n2C,-,-,-,-,-,-
COc1ccc(NC(=S)N2CCCC2c2ccc(OC)c(OC)c2)cc1 (stereo unspecified),-,-,-,-,.,-
N#CC1(NC(=O)COC(=O)c2cccc(-n3cnnn3)c2)CCCCC1,.,.,-,.,.,-
SMILES,Shiga inhibitor,FBPA Giardia inh,Pf growth 96h,Cycloheximide cs,NS1 function inh,Pf growth 48h
CCOC(=O)N/N=C/C(Cl)=C/c1ccccc1,54,-,?,38,.,-
COCCn1c(=O)[nH]c(=O)c2c1nc(-c1ccc(-c3ccc(Cl)cc3[N+](=O)[O-])o1)n2Cc1ccccc1,-,?,4.15µM,-,-,4.65µM
COc1ccc(/C=N/N2C(C)CCCC2C)cc1OC (stereo unspecified),-,-,-,-,-,-
O=C(CCc1ccccc1)OCC(=O)c1ccc([N+](=O)[O-])cc1,-,-,12µM,-,.,-
O=C(NCCc1ccc(Cl)cc1)c1cnc2n(c1=O)CCS2,+,-,-,41,-,-
Nc1cccc(-c2cn(-c3cc4cc(C#CC5(O)CCCCC5)ccc4oc3=O)nn2)c1,.,.,-,.,.,-
COc1ccc(C(=O)Cc2cc(OC)c(OC)cc2C(=O)c2ccccc2F)cc1OC,-,-,?,-,-,?
Cc1cc(NC(=O)CSc2nnc(-c3ccccc3Cl)o2)no1,-,.,-,-,-,-
O=S(=O)(c1ccccc1)N1CC1c1ccccc1 (stereo unspecified),38,-,-,47,-,-
CC(=O)Nc1cccc(C(=O)OCC(=O)NNC(=O)c2cccs2)c1,.,.,-,.,.,-
O=C(CSc1ncccc1C(=O)Oc1ccccc1Cl)Nc1ccccc1Cl,64,.,.,-,.,.
COc1cccc(NC(=O)COC(=O)c2c(C)nn(-c3ccccc3)c2C)c1,.,.,-,.,.,-
COCCOC(=O)c1[nH]c2c(c1C)C(=O)CC(c1ccccc1)C2 (stereo unspecified),-,-,?,-,-,?
CCOc1ccc(N2CC(C(=O)N3CCCC3)CC2=O)cc1 (stereo unspecified),-,-,11.7µM,-,-,-
Cc1cccc(N2CN(Cc3cccnc3)CNC2=S)c1C,-,-,-,15,-,-
COc1ccc(C(=O)/C=C/c2ccc(F)cc2)c(OC(=O)c2ccc([N+](=O)[O-])cc2)c1,-,-,-,23,-,-
Cc1noc(C)c1CCC(=O)N1CCCC(CCC(=O)NCc2ccc(F)c(F)c2)C1 (stereo unspecified),-,-,-,19.3,-,-
Cc1ccccc1-n1ncc2c1CC(C)(C)CC2NC(=O)CN1CCCC1=O (stereo unspecified),-,.,-,-,-,-
COc1ccc(Cn2nnnc2C(c2cc3cc(C)ccc3[nH]c2=O)N2CCOCC2)cc1 (stereo unspecified),-,-,.,-,-,-
C/C(CCC12CC3CC(CC(C3)C1)C2)=N\NC(N)=S,-,-,?,-,-,.
Cc1nn(C)c(Sc2ccccc2N)c1[N+](=O)[O-],-,-,-,29,-,-
CCn1c(=O)c2sccc2n(Cc2cccc(C)c2)c1=O,-,-,?,-,-,-
CC1=C(C(N)=O)C(c2ccccn2)n2nc(-c3ccccc3Cl)nc2N1 (stereo unspecified),-,-,10µM,-,-,-
COc1ccc2nc(NC(=O)Nc3ccccc3OC)sc2c1,101.9,-,-,48.6,-,-
CCc1sc(C(=O)Nc2nc(C)cs2)cc1C,76.1,-,-,26.5,-,-
SMILES,Shiga inhibitor,FBPA Giardia inh,Pf growth 96h,Cycloheximide cs,NS1 function inh,Pf growth 48h
COCCCNC(=O)c1cc(Sc2ccc(F)cc2)nc2ccccc12,-,-,?,-,-,-
CN1C[C@@H](NS(=O)(=O)N(C)C)C[C@@H]2c3cccc4c3c(cn4C)C[C@H]21,.,.,13µM,.,.,-
CCN1CCN(CC(=O)Nc2ccc(S(=O)(=O)N3C(C)CCCC3C)cc2)CC1 (stereo unspecified),-,.,-,-,-,-
Cc1nc2sc3c(c2c(=N)n1N)CCCC3,-,-,10µM,-,-,-
COc1c(Cl)ccc(Cl)c1C(=O)O,.,-,.,.,.,.
O=C(Nc1ccc(S(=O)(=O)Nc2ncccn2)cc1)c1ccc(N2CCCC2=O)cc1,-,-,?,-,-,?
COc1ccccc1CNC(=O)CCN1C(=O)c2ccccc2C1=O,-,-,-,-,-,-
C[C@H]1[C@H](C)OC(=O)C[C@H](O)C[C@H](O)C[C@H](O)CC[C@H](O)[C@H](O)CC(=O)C[C@H](O)[C@H](C(=O)O)[C@H](O)C[C@H](O[C@@H]2O[C@@H](C)[C@H](O)[C@@H](N)[C@@H]2O)C=CC=CC=CC=CCCC=CC=C[C@@](C)(O)[C@H]1O,.,.,.,.,-,.

# High-throughput results (PubChem)
